In PubChem BioAssay AID488890 (Southern Research Specialized Biocontainment Screening …, 2010):
The whole screen tested about 320,000 compounds, of which about 1,300 (0.41%) were called active. Roughly 3% stayed inconclusive and do not appear here. No rule for the calls is given here. Only a sample is shown. Measured potencies and affinities stand elsewhere.

test: growth inhibition of non-replicating M. tuberculosis (AID 488890); settings: Mycobacterium tuberculosis non-replicating, at 25 µM, stronger effect = higher value;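 also: plate controls were DMSO cells for no effect and high antibiotic wells for full effect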

| SMILES | inhibition |
| --- | --- |
| CCOC(=O)C1CCN(CC(=O)Nc2c(C(=O)OC)[nH]c3cccc(C)c23)CC1 | 2.06% |
| CC(=O)NCC(=O)OCC(=O)N1c2ccccc2Sc2ccccc21 | 15.6% |
| CCOC(=O)N1c2ccccc2Sc2ccccc21 | 11.9% |
| COc1cccc(CN(C)C(=O)Cc2c[nH]c3ccccc23)c1OC | 5.31% |
| CCOC(=O)C1=C(COC(=O)c2ccc(C)s2)NC(=O)NC1C (stereo not drawn) | 11.3% |
| CCS(=O)(=O)N1N=C(c2cccc(NS(C)(=O)=O)c2)CC1c1ccccc1 (stereo not drawn) | 36.4% |
| Cc1nn(-c2nc3ccccc3s2)c(N)c1-c1ccc(Cl)cc1 | -4.69% |
| Cc1nn(-c2nc3ccccc3[nH]2)c(=O)c2ccccc12 | 34% |
| CCC(=O)c1ccc(OCC(=O)OCC(=O)c2cc(C)n(CC3CCCO3)c2C)cc1 (stereo not drawn) | 70.2% |
| Cc1cc(C(=O)COC(=O)COc2ccc(C#N)cc2)c(C)n1C1CC1 | 47% |
| CC(C)c1ccc(NC(=O)C2CCCN2S(=O)(=O)c2ccccc2F)cc1 (stereo not drawn) | -6.6% |
| O=c1[nH]c(O)c(C=Nc2ccc(F)c(Cl)c2)c(=O)[nH]1 | 4.76% |
| CC1=Nc2ccccc2/C1=C/c1c(O)[nH]c(=O)[nH]c1=O | 1.63% |
| O=C(Nc1cccc(Cl)c1)c1nc[nH]c1C(=O)NCc1ccccc1 | 78.3% |
| O=C(c1cccs1)N1CCC(Cc2ccccc2)CC1 | 11.9% |
| Cc1cc(C(=O)N2CCC(Cc3ccccc3)CC2)c(C)o1 | 15.3% |
| CCOCC(=O)N1CCC(Cc2ccccc2)CC1 | 47.1% |
| CCCNC(=O)N1CCC(Cc2ccccc2)CC1 | 67.7% |
| O=C(O)CCCC(=O)N1CCN(c2ncccn2)CC1 | -16.3% |
| COc1ccc(-n2cc(C(=O)c3cc4ccccc4oc3=O)c(C(C)=O)n2)cc1 | 19.3% |
| COc1ccc(CCNC(=O)c2cccc(S(=O)(=O)N3CCOCC3)c2)cc1OC | 16% |
| O=C(Cc1ccc(Cl)c(Cl)c1)OCC(=O)c1ccc[nH]1 | 70.6% |
| O=C(COC(=O)c1ccc[nH]c1=O)c1ccc(Cl)s1 | 21.8% |

| SMILES | inhibition |
| --- | --- |
| O=C(Cc1ccc(Br)cc1)OCC(=O)c1ccc[nH]1 | 79.4% |
| O=C(COC(=O)c1nc(Cl)ccc1Cl)c1ccc[nH]1 | 4.28% |
| CC(=O)N1c2ccc(S(=O)(=O)NCC3CCC(C(=O)NCc4ccccc4)CC3)cc2CC1C (stereo not drawn) | 14.7% |
| COc1ccc(CC2C(=O)N(C)C(=O)N(C)C2=O)c(OC)c1 | -3.03% |
| O=C/C(=C\Nc1ccc(Cl)cn1)c1nc2cc(Cl)ccc2o1 | 58.2% |
| COC(=O)C(C)Oc1ccc2c(-c3cccc([N+](=O)[O-])c3)cc(=O)oc2c1 (stereo not drawn) | 67.4% |
| CC(=O)COc1ccc2c(-c3cccc([N+](=O)[O-])c3)cc(=O)oc2c1 | -17.4% |
| COc1ccc(-c2cc3ccc(OCC(N)=O)cc3oc2=O)cc1OC | 17.8% |
| COc1ccc(-c2cc(=O)oc3cc(OCC(=O)N(C)C)ccc23)cc1 | -18.8% |
| COc1ccc(-c2cc3ccc(OC(C)C(=O)O)cc3oc2=O)cc1 (stereo not drawn) | -4.62% |
| COc1ccc(-c2cc(=O)oc3cc(OCC(C)=O)ccc23)cc1 | 36.8% |
| CC(Oc1ccc2cc(-c3ccccc3)c(=O)oc2c1)C(=O)NCC1CCC(C(=O)O)CC1 (stereo not drawn) | 4.91% |
| COc1ccc(-c2cc3ccc(OCC(C)=O)cc3oc2=O)cc1 | 15.4% |
| NS(=O)(=O)c1ccc(CCNC(=O)c2cccc(S(=O)(=O)N3CCCC3)c2)cc1 | 17.3% |
| S=c1[nH]nc(C2CCCCC2)n1/N=C/c1cccc(Br)c1 | -5.05% |
| O=C(c1ccco1)N1CCN(S(=O)(=O)c2ccc(Cl)cc2)CC1 | -7.62% |
| COCCCNC(=O)Nc1ccc(F)cc1F | -3.58% |
| NC(=O)COc1cc2oc(=O)c3c(c2cc1Cl)CCCC3 | -1.26% |
| CCN(CC)C(=O)c1sc(N)c(C(=O)OC(C)C)c1C | 29.4% |
| O=C(O)C1CC=CCC1C(=O)c1ccccc1 (stereo not drawn) | -2.95% |
| O=c1cccccc1NN=C1CCCCCC1 | 15.8% |
| CCOC(=O)c1sc(NC(=O)CSc2n[nH]c(C)n2)nc1C | 23.3% |
| CC(=C/c1ccco1)/C=N/NC(=O)c1ccncc1 | 52.5% |

| SMILES | inhibition |
| --- | --- |
| C/C(=N\Nc1nc(-c2ccccc2O)nc2ccccc12)c1ccccc1 | 7.99% |
| CC(C)CCC(C(=O)O)C(C)CC(=O)Nc1ccn(-c2ccccc2)n1 (stereo not drawn) | -10% |
| CSCCC(NC(=O)COc1ccccc1)C(=O)N(C)Cc1cccc(F)c1 (stereo not drawn) | 23.5% |
| O=C(O)COc1ccc2c(-c3ccccc3)cc(=O)oc2c1 | -4.18% |
| CCN(CC)C(=O)COc1ccc2c(-c3ccccc3)cc(=O)oc2c1 | -10% |
| Cc1ccc(NC(=O)CN(C)C(=O)CSc2ccccc2F)cc1 | 1.97% |
| COc1ccc(C(CNC(=O)c2c(C)nn(Cc3ccccc3)c2Cl)N2CCOCC2)cc1 (stereo not drawn) | 11.7% |
| O=C(COc1ccc(C(=O)c2ccccc2)cc1)NC1CCCCCC1 | 55.6% |
| COc1ccc(OCCC(=O)OCC(=O)NC2CCCCC2)cc1 | 39.1% |
| O=C(COc1ccccc1)NCC(=O)NC1CCCCC1 | 3.74% |
| COc1ccc(OCCC(=O)OCC(=O)NC2CCCCCCC2)cc1 | 42.5% |
| CCOc1ccc(CCNC(=O)CCc2nnc3ccc(N4CCCCC4)nn23)cc1OCC | 20.8% |
| Cc1cccc[n+]1C1C(c2ccccc2)C(C#N)=C(C(=C=[N-])C#N)NC1(O)C1CC1 (stereo not drawn) | 17.4% |
| COC(=O)c1ccc(CN2CCN(C3CCCCC3)C(CCO)C2)cc1 (stereo not drawn) | -2.17% |
| CCOC(=O)[C@@H]1[C@H]2COc3ccc(Br)cc3[C@H]2N2C(=O)N(c3ccc(C(F)(F)F)cc3)C(=O)[C@]12C | 37.9% |
| O=C(c1ccc(Br)s1)N1CCCC1 | 46.3% |
| O=C(c1ccc(Cl)s1)N1CCCC1 | 31% |
| Cc1ccc(NC(=O)CCC(=O)Nc2nnc(C3CCCCC3)s2)cc1 | -1.2% |
| NC(=NCCc1ccccc1)NS(=O)(=O)c1ccc2ccccc2c1 | 51.5% |
| CCC(CO)N=CC1=C(O)C(C(=O)c2ccccc2)CCC1=O (stereo not drawn) | 4.93% |
| CC(=O)Nc1ccc(NC(=O)CSc2nnc(-c3cc4ccccc4o3)n2C)cc1 | -4.95% |
| COc1cc(C(=O)O)c2ccccc2n1 | -12.4% |
| COc1cccc2nc3cc(C)c(C)cc3nc12 | 39.2% |

| SMILES | inhibition |
| --- | --- |
| CC(CNC(=O)CN1C(=O)C(=O)N(C2CCCC2)C1=O)c1ccccc1 (stereo not drawn) | 21.6% |
| O=C(O)C1=NN(c2ccccc2)C(=O)CC1 | 1.61% |
| COc1cc(CNCCO)cc(Br)c1OCc1ccccc1 | 28.5% |
| CCOc1cc(CNCCO)cc(Br)c1OCc1ccccc1 | 75.9% |
| CCOc1cc(CNCCO)cc(Br)c1OCc1cccs1 | 73.5% |
| COc1cc(CNCCO)cc(Br)c1OCc1ccccc1Cl | 79% |
| COCCNC(=O)COc1coc(CN2CCN(Cc3ccccc3)CC2)cc1=O | 0.19% |
| Cc1cccc(C(=O)NNC(=O)c2csc(N3CCOCC3)n2)c1C | -2.47% |
| CCOc1ccc2oc(C(=O)NNC(=O)c3csc(N4CCOCC4)n3)c(C)c2c1 | 75.8% |
| CCN(N=Nc1cccc([N+](=O)[O-])c1)c1cccc([N+](=O)[O-])c1 | -3.89% |
| CC1(C)CC(=O)C(N=Nc2cccc([N+](=O)[O-])c2)=C(O)C1 | -5.61% |
| COCC(C)n1c(SCC(=O)N2CCOCC2)nc2ccccc2c1=O (stereo not drawn) | 3.46% |
| CCC(C)[C@H](NC(=O)[C@@H]1CSC2c3ccccc3C(=O)N21)C(=O)N1CCCCC1 (stereo partly drawn) | 12.4% |
| Oc1ccc(-c2nnc(SCc3ccccc3)o2)cc1 | 77.5% |
| CCSc1nnc(-c2ccncc2)o1 | 0.24% |
| O=C(O)c1ccc(-c2nnc(-c3ccc([N+](=O)[O-])cc3)o2)cc1 | -2.79% |
| O=C(CSc1nnc(-c2ccncc2)o1)c1cccc([N+](=O)[O-])c1 | 70.5% |
| OCC#CCSc1nnc(-c2ccncc2)o1 | 23.9% |
| O=C(CSc1nnc(-c2ccc(O)cc2)o1)Nc1ccccc1 | 63.5% |
| Cc1ccc(C(=O)CSc2nnc(-c3ccccc3)o2)cc1 | 64.9% |
| COc1ccc(-c2nnc(SCC#CCO)o2)cc1OC | 45.7% |
| CCOCCCNC(=O)c1cc2c(s1)-c1ccccc1SC2 | 9.76% |
| CC(=O)Nc1nccc(-c2cc(-c3ccccc3)no2)n1 | 2.66% |

| SMILES | inhibition |
| --- | --- |
| COc1ccccc1N(CC(O)Cn1c2ccccc2c2ccccc21)S(=O)(=O)c1ccccc1 (stereo not drawn) | 31.5% |
| Cc1ccccc1C(=O)NNC(=O)c1ccc2nc[nH]c2c1 | 8.7% |
| COc1ccc(S(=O)(=O)Nc2cccc3c2O[C@H](CN(C)S(=O)(=O)c2ccc(Cl)cc2)[C@H](C)CN([C@H](C)CO)C3=O)cc1 | 51.4% |
| O=c1c2ccccc2ncn1-c1ccc(Cl)c(Cl)c1 | 1.67% |
| COc1cc(Cl)cc(C=O)c1OCC(=O)O | 8.45% |
| COc1ccc(CCNC(=O)C2CCCN2C(=O)Nc2ccc(Cl)cc2)cc1OC (stereo not drawn) | 20.8% |
| C=CCSc1nnc(-c2cccc3ccccc23)o1 | 5.5% |
| Cc1ccc(CSc2nnc(-c3cccc4ccccc34)o2)cc1 | 14.4% |
| C#CCSc1nnc(-c2sc3ccccc3c2Cl)o1 | 71.8% |
| Cc1ccccc1-c1nnc(SCC#N)o1 | 15.7% |
| C#CCSc1n[nH]c(=O)n1-c1cccc(C(F)(F)F)c1 | 3.27% |
| O=C(N/N=C/c1c(O)n(-c2ccc(Cl)cn2)c(=O)c2ccccc12)C1CC1 | 6.8% |
| O=C(CCNc1n[nH]c(=O)[nH]c1=O)N/N=C\c1cccc(OCc2ccccc2)c1 | 10.7% |
| COc1cccc(NC(=O)CNC(=O)c2ccc([N+](=O)[O-])cc2)c1 | 12.4% |
| COc1cccc(NC(=O)c2ccccc2)c1 | 4.57% |
| Cc1cc(NC(=O)c2ccc(Cn3cc([N+](=O)[O-])cn3)o2)no1 | 14.1% |
| Cc1ccccc1NC(=O)c1ccc(Cn2cc([N+](=O)[O-])cn2)o1 | 46.5% |
| COc1ccc(NC(=O)c2ccc(C(=O)c3ccccc3)o2)cc1 | -11.3% |
| COc1ccc(CCNC(=O)c2ccc(-c3ccc([N+](=O)[O-])cc3)o2)cc1OC | 60.1% |
| COc1cccc(NC(=O)CC(=O)c2ccc([N+](=O)[O-])cc2)c1 | 47% |
| CC(=O)Nc1ccc(NC(=O)c2ccc(-c3ccc([N+](=O)[O-])cc3)o2)cc1 | 28.3% |
